A short description of test [1]: TOX21_p53_BLA_p2_viability: Viability Assessment in the Tox21 HCT-116 p53 Agonism Beta-lactamase Assay, Phase 2 (AID 2283591).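 Also: compound exposure lasted 16 h at 37 °C; actives lower the ATP signal meaning cytotoxicity.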 The procedure, abridged:
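HCT-116 p53-bla cells (4000/well) rested 5 h at 37C, then received compounds in DMSO (217-fold dilution) for 16 h at 37C, 5% CO2. After the CCF4 read, CellTiter-Glo was added; ATP luminescence was read after 30 min at room temperature.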

Test [2] addresses Cellular tumor antigen p53 (Homo sapiens) (UniProt P04637). Description: TOX21_p53_BLA_p2_ratio: Tox21 HCT-116 p53 Agonism Beta-lactamase Assay, Ratio, Phase 2 (AID 2283592). The procedure, abridged:
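Cleaved-to-uncleaved substrate ratio (460 vs 530 nm) measured in HCT116 cells with an inducible beta-lactamase reporter linked to p53 activity. Compounds incubated 16 h at 37C before 2 h room-temperature CCF4-AM loading.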

Test [3] is described as follows: TOX21_p53_BLA_p3_viability: Viability Assessment in the Tox21 HCT-116 p53 Agonism Beta-lactamase Assay, Phase 3 (AID 2283593).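 Also: cells exposed to compound for 16 h before reading.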 The essentials: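 HCT-116 cells (4000/well) rested 5 h at 37C, then got DMSO compounds by pin tool (217-fold dilution) for 16 h at 37C, 5% CO2. After the bla read, CellTiter-Glo was added and luminescence read at 30 min, room temperature.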

Test [4] addresses Cellular tumor antigen p53 (Homo sapiens) (UniProt P04637). Put plainly: TOX21_p53_BLA_p3_ratio: Tox21 HCT-116 p53 Agonism Beta-lactamase Assay, Ratio, Phase 3 (AID 2283596). The procedure, abridged:
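Cells were seeded at 4000/well, rested 5 h at 37C, then dosed with DMSO compound solutions (217-fold dilution) for 16 h. CCF4-AM substrate was loaded for 2 h at room temperature, and the 460/530 nm emission ratio was fitted for gain of signal versus DMSO.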

Test [5] in a line: TOX21_p53_BLA_p4_viability: Viability Assessment in the Tox21 HCT-116 p53 Agonism Beta-lactamase Assay, Phase 4 (AID 2283597).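 Also: hits lower the luminescence signal meaning cytotoxicity.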 The essentials: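 Viability is taken as cellular ATP: after 16 h compound exposure of HCT116 cells and a 2 h room-temperature CCF4-AM substrate step, CellTiter-Glo reagent is added and luminescence is measured 30 min later.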
The target in test [6] is Cellular tumor antigen p53 (Homo sapiens) (UniProt P04637). Put plainly: TOX21_p53_BLA_p5_ratio: Tox21 HCT-116 p53 Agonism Beta-lactamase Assay, Ratio, Phase 5 (AID 2283599). The procedure, abridged: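 HCT-116 cells carrying a p53-inducible beta-lactamase reporter were seeded at 4000 cells/well and dosed after 5 h with compound in DMSO (217-fold dilution). After 16 h at 37C, CCF4-AM substrate was added for 2 h, and the 460/530 nm emission ratio was scored as gain-of-signal versus DMSO.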

Test [7] can be described thus: TOX21_p53_BLA_p5_viability: Viability Assessment in the Tox21 HCT-116 p53 Agonism Beta-lactamase Assay, Phase 5 (AID 2283600). The procedure, abridged:
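Viability is taken from cellular ATP content, measured by luciferase luminescence in the same wells after the beta-lactamase ratio read. Cells are seeded at 4000 per well and exposed to DMSO-dissolved compounds, diluted 217-fold, for 16 h.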

Test [8] addresses Cellular tumor antigen p53 (Homo sapiens) (UniProt P04637). Put plainly: TOX21_p53_BLA_p4_ratio: Tox21 HCT-116 p53 Agonism Beta-lactamase Assay, Ratio, Phase 4 (AID 2283601). The essentials:
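HCT116 cells carrying an inducible beta-lactamase reporter were plated at 4000 cells/well, rested 5 h, then exposed to compounds in DMSO (217-fold dilution) for 16 h at 37C. CCF4-AM substrate was loaded 2 h at room temperature; 460/530 nm emission ratio scored gain-of-signal versus DMSO.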

A word on the AC50: it is the concentration giving half of the maximal activity seen.

Inconclusive results are not listed. Activity calls are given as the source filed them. The calls were made as follows: active = hit-call score of the fitted dose curve at least 0.9, where 1 is the maximum; inconclusive = response in the unintended direction; inactive = score below 0.9.

Cellular tumor antigen p53 (Homo sapiens), sequence (P04637 whole entry, looked up): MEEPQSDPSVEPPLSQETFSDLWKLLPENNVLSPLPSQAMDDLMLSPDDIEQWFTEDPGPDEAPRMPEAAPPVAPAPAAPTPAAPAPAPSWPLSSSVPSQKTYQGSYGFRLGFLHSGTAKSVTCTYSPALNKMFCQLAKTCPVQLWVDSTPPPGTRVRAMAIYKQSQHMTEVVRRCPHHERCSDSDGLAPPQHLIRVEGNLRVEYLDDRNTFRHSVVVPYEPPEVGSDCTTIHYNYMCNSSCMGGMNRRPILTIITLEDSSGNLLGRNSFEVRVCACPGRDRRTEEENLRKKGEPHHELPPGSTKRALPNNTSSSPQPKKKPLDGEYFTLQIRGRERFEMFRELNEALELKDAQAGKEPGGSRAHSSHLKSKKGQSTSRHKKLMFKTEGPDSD

Regarding `Cc1ccc(O)c(O)c1`, the AC50 in test [1] was 40.8 µM (active); in test [3], 41.5 µM (active); in test [5], 41 µM (active); in test [6], 66 µM (active); in test [7] it was 42 µM (active). In addition, the result in test [2], in test [4] and in test [8] was inactive.
For `CSc1ccc2c(c1)C(N1CCN(C)CC1)Cc1ccccc1S2` (stereo not drawn), the half-maximal activity concentration (AC50) in test [1] is 36.3 µM (active); in test [2], 44.4 µM (active); in test [3], 37.8 µM (active); in test [5], 34.5 µM (active); in test [7], 38.3 µM (active); in test [8] it was 42.4 µM (active). For the same compound, the result in test [4] and in test [6] was inactive.
On to `CCN(CC)CCOc1ccc(-c2nc3cc(Cl)ccc3s2)cc1`, for which the AC50 in test [1] is 44.8 µM (active); in test [5], 36.3 µM (active). Further, the outcome in test [2], in test [3], in test [4], in test [6], in test [7] and in test [8] was inactive.
In the case of `CCCCCCCCC(CCCCCC)C(=O)O` (stereo not drawn), the call in test [1], in test [2], in test [4], in test [5], in test [6] and in test [7] was inactive. Further, in test [8], the result was inactive. Also, in test [3], the AC50 was 65.9 µM (active).
Turning to `CC(C)Oc1ccc2c(=O)c(-c3ccccc3)coc2c1`, the compound was classed as inactive in test [1], in test [2], in test [3], in test [4], in test [5] and in test [6]. The outcome in test [7] and in test [8] was inactive.
As to `CC1(C)C[C@@H]1C(=O)N/C(=C\CCCCSC[C@H](N)C(=O)O)C(=O)O`, the call in test [1], in test [2], in test [3], in test [4], in test [5] and in test [6] was inactive. Moreover, the compound was classed as inactive in test [7] and in test [8].
For the compound `COc1cc(C(=O)NS(=O)(=O)c2ccccc2C)ccc1Cc1cn(C)c2ccc(NC(=O)OC3CCCC3)cc12`, the AC50 in test [1] was 14.2 µM (active); in test [2], 7.01 µM (active); in test [3] it was 7.45 µM (active); in test [4] it was 8.2 µM (active); in test [5], 8.18 µM (active); in test [6], 12.9 µM (active). Further, the AC50 was 10.1 µM (active) in test [7] and 9.98 µM (active) in test [8].
`CC(C)(C)C(=O)C(Oc1ccc(Cl)cc1)n1ccnc1` (stereo not drawn): the compound was classed as inactive in test [1], in test [2], in test [3], in test [4], in test [5] and in test [6]. The result in test [7] and in test [8] was inactive.
For `Cc1cnc(C(=O)O)c[n+]1[O-]`, the compound was called inactive in test [1], in test [2], in test [3], in test [4], in test [5] and in test [6]. Also, the call in test [7] and in test [8] was inactive.
As to `CC1=C[C@H](O)CC(C)(C)[C@H]1/C=C/C(C)=C/C=C/C(C)=C/C=C/C=C(C)/C=C/C=C(C)/C=C/C1=C(C)C[C@@H](O)CC1(C)C`, the compound was called inactive in test [1], in test [2] and in test [3]. The AC50 was 39.9 µM (active) in test [4]; 35.3 µM (active) in test [5]; 38.4 µM (active) in test [6]; 43 µM (active) in test [7]; 34.8 µM (active) in test [8].
`Oc1ccc(Sc2ccc(O)cc2)cc1`: the compound was called inactive in test [1], in test [3], in test [5], in test [7] and in test [8]. Further, the AC50 in test [2] is 69.4 µM (active); in test [4], 69.8 µM (active); in test [6] it was 70.4 µM (active).
For the compound `N=C(N)c1ccc(OCCCOc2ccc(C(=N)N)cc2Br)c(Br)c1`, the compound was called inactive in test [1], in test [2], in test [3], in test [4], in test [5] and in test [6]. For the same compound, the call in test [7] and in test [8] was inactive.
`CNc1ccc(O)cc1`: the result in test [1], in test [2], in test [4], in test [5], in test [6] and in test [8] was inactive. Moreover, the AC50 in test [3] was 82 µM (active); in test [7], 78 µM (active).
For the compound `CCCCC(CC)CN=C(N)NC(N)=NCCCCCCN=C(N)NC(N)=NCC(CC)CCCC` (stereo not drawn), the AC50 in test [1] was 32 µM (active); in test [2] it was 24.1 µM (active); in test [3] it was 36.8 µM (active); in test [4], 33.9 µM (active); in test [5], 29.4 µM (active); in test [6], 37.3 µM (active). Besides, the AC50 was 31.6 µM (active) in test [7] and 27.9 µM (active) in test [8].
As for `Cc1ccc(S(=O)(=O)NC(=O)NN2CC3CCCC3C2)cc1` (stereo not drawn), the outcome in test [1], in test [2], in test [3], in test [4], in test [5] and in test [6] was inactive. The result in test [7] and in test [8] was inactive.
For `O=C(NCC1CCCCN1)c1cc(OCC(F)(F)F)ccc1OCC(F)(F)F` (stereo not drawn), the compound was called inactive in test [1], in test [2], in test [3], in test [4], in test [5] and in test [6]. The compound was classed as inactive in test [7] and in test [8].
For the compound `Cc1c(Cl)cccc1Nc1ccccc1C(=O)O`, the AC50 in test [1] was 5.79 µM (active); in test [2], 19.4 µM (active); in test [3], 23 µM (active); in test [4], 21.1 µM (active); in test [5], 10.2 µM (active); in test [6], 21.6 µM (active). For the same compound, in test [8], the AC50 was 17.7 µM (active). In addition, the call in test [7] was inactive.
`Clc1cc(Cl)c(OCC#CI)cc1Cl`: the call in test [1], in test [3], in test [4], in test [7] and in test [8] was inactive. For the same compound, the AC50 in test [2] was 33.7 µM (active); in test [5] it was 23 µM (active); in test [6], 39.7 µM (active).
Consider `O=C(NOC[C@H](O)CO)c1ccc(F)c(F)c1Nc1ccc(I)cc1F`, for which the compound was called inactive in test [1], in test [2], in test [3], in test [4], in test [5] and in test [6]. For the same compound, the compound was called inactive in test [7] and in test [8].
On to `Cc1cc(CC(=O)O)n(C)c1C(=O)c1ccc(Cl)cc1`, for which the compound was classed as inactive in test [1], in test [2], in test [3], in test [4], in test [5] and in test [6]. Besides, the result in test [7] and in test [8] was inactive.
In the case of `CN(C)c1nc(N(C)C)nc(N(C)C)n1`, the compound was classed as inactive in test [1], in test [2], in test [3], in test [4], in test [5] and in test [6]. In addition, the result in test [7] and in test [8] was inactive.

For the origin of these results see PubChem BioAssay (EPA / NIEHS).
